The source of these data is ChEMBL document CHEMBL3988442, “University of Dundee, Small-Polar-MMV Screening Library” (2021).

Holding throughout (parameters): scale not given: direction of the effect not stated beside the values
Experiment [1] concerns the target Protein translocase subunit SecA (Escherichia coli (strain K12)) (UniProt P10408). The experiment is described as follows: Assay to Identify E. coli SecA ATPase Inhibitors. The format is functional. The following applies: 30 µM.
Experiment [2] has as its target T1, Ubiquitin-activating enzyme e1, putative (Leishmania donovani (strain BPK282A1)) (UniProt E9BSI1).
T1 sequence (whole entry): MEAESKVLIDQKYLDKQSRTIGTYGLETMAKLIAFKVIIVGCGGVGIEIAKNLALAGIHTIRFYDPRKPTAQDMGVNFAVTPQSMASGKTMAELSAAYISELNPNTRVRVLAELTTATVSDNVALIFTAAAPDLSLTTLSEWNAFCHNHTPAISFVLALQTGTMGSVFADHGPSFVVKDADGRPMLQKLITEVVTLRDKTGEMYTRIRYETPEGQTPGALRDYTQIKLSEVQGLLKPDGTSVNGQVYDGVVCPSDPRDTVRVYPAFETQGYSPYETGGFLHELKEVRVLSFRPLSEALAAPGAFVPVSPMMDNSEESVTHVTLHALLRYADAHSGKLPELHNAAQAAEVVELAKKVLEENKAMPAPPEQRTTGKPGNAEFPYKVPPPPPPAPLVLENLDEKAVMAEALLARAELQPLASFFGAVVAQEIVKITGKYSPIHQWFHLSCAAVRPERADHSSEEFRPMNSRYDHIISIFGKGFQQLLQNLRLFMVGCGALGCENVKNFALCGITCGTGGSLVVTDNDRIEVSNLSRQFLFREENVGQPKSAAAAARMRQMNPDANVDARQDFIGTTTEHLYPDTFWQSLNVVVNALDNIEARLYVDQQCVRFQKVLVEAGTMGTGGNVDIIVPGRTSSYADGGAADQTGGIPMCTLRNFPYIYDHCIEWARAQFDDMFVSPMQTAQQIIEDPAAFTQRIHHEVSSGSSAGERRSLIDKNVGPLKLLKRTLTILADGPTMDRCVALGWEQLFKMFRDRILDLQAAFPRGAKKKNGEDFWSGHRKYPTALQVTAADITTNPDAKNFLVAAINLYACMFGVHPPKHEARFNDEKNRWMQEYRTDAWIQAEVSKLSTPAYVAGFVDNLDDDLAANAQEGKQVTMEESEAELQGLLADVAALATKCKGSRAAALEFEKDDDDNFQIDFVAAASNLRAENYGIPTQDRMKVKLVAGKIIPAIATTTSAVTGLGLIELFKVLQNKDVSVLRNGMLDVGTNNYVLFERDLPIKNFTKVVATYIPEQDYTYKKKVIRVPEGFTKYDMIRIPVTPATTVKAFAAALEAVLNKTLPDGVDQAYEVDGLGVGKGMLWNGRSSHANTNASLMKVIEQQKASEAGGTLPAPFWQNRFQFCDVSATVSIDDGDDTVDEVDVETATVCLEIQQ
The experiment is described as follows: Leishmania donovani Ubiquitin Activating Enzyme (LdE1). In kind it is functional. The conditions noted are these: 30 µM.

Experiment [3] deals with AMP-activated protein kinase, AMPK (Homo sapiens) (UniProt P54646+O43741+P54619+Q9UGJ0+Q9Y478+Q13131+Q9UGI9). In words: AMP-dependent Kinase enzyme assay. An in vitro enzyme assay that detects ADP turnover that is directly proportional to AMPK activity. This uses naive AMPK that is activated during the assay with MK-8722. The format is functional. The conditions noted are these: 30 µM.

The target in experiment [4] is Sialic acid-binding Ig-like lectin 9 (Homo sapiens) (UniProt Q9Y336). In words: Hs-Siglec9 ALPHAscreen SOP 20170721. The following applies: 10 µM. On the technique in general: In Alpha technology, singlet oxygen from a donor bead excites a nearby acceptor bead.
In a further experiment the test system is Trypanosoma cruzi. The experiment is described as follows: Trypanosoma cruzi phosphomannomutase and mannose-1-phosphate guanylyltransferase assay. The following applies: 10 µM. The format is functional.
In experiment [5] the target is T2, Arginase-2, mitochondrial (Homo sapiens) (UniProt P78540).
T2 sequence (whole entry): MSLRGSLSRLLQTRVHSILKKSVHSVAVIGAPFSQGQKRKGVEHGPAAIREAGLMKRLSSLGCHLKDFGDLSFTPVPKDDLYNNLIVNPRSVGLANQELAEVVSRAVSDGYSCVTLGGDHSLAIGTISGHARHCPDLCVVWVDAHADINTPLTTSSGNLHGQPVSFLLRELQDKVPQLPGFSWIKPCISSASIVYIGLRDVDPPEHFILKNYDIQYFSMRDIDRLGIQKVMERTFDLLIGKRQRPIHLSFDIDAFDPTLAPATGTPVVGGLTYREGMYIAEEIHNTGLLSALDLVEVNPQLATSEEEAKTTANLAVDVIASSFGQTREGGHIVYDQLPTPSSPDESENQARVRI
The experiment is described as follows: in vitro enzyme assay to detect the production of urea directly proportional to the activity of Arginase II. Note: in the data most compounds retested in dose-response had high values. The format is functional. The conditions noted are these: 33.3 µM.

In experiment [6] the target is T3, Proteasome subunit beta (Trypanosoma cruzi) (UniProt O96673).
T3 sequence (whole entry): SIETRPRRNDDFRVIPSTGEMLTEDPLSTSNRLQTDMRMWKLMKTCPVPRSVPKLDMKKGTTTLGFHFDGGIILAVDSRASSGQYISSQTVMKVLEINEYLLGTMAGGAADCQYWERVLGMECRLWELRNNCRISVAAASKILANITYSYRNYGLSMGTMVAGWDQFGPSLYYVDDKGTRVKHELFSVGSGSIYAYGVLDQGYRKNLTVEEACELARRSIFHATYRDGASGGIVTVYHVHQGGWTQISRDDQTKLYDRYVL
The experiment is described as follows: Trypanosoma cruzi proteasome chymotrypsin-like activity (TcProtChymo) assay. Note: in the data most compounds retested in dose-response had high values. In kind it is functional. The following applies: 9.37 µM.

For the next experiment, the species on record is Homo sapiens. In words: To identify inhibition of the IFN signalling (Jak-Stat) pathway via expression of an eGFP reporter gene under the control of an IFN-stimulated response element (ISRE) containing MxA promoter. The following applies: 30 µM. The format is functional. Background: A reporter such as luciferase makes a cellular process visible.
The target of experiment [7] is T4, Tyrosyl-tRNA synthetase, putative (Trypanosoma cruzi (strain CL Brener)) (UniProt Q4DSP6).
T4 sequence (whole entry): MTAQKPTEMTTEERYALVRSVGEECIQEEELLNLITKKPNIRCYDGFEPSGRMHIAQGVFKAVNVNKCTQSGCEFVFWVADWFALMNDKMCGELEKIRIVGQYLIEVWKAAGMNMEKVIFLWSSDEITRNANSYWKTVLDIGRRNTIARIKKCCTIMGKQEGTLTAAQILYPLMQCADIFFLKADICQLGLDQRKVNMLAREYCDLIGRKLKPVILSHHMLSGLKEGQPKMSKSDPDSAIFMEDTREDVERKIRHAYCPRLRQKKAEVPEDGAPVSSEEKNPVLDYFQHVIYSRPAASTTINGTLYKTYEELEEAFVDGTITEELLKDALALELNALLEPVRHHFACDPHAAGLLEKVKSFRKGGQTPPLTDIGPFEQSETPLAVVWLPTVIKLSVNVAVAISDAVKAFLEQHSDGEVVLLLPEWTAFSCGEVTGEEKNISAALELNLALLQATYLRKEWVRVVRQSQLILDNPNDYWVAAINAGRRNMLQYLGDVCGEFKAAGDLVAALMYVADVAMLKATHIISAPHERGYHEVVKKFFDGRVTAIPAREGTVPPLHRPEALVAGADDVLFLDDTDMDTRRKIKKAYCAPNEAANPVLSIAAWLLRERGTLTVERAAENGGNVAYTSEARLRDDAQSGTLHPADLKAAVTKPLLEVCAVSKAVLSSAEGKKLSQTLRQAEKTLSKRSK
In words: Trypanosoma cruzi tyrosyl tRNA synthetase (TcYRS) _High Tyrosine SOP. Note: in the data most compounds retested in dose-response had high values. The format is functional. The following applies: 30 µM.

In experiment [8] the target is T4, Tyrosyl-tRNA synthetase, putative (Trypanosoma cruzi (strain CL Brener)). In words: Trypanosoma cruzi tyrosyl tRNA synthetase (TcYRS) SOP. The format is functional. The conditions noted are these: 30 µM.
Experiment [9] addresses Chromo domain-containing protein 1 (Saccharomyces cerevisiae (strain ATCC 204508 / S288c) (Baker's yeast)) (UniProt P32657). The experiment is described as follows: ScCHD-1 Enzyme Inhibition Assay. Note: in the data most compounds retested in dose-response had high values. The format is functional. The following applies: 30 µM.

For some of these results: Entries with a potency or affinity are not part of this list.

Chromo domain-containing protein 1 (Saccharomyces cerevisiae (strain ATCC 204508 / S288c) (Baker's yeast)), sequence (P32657 whole entry, the tested form may be a part): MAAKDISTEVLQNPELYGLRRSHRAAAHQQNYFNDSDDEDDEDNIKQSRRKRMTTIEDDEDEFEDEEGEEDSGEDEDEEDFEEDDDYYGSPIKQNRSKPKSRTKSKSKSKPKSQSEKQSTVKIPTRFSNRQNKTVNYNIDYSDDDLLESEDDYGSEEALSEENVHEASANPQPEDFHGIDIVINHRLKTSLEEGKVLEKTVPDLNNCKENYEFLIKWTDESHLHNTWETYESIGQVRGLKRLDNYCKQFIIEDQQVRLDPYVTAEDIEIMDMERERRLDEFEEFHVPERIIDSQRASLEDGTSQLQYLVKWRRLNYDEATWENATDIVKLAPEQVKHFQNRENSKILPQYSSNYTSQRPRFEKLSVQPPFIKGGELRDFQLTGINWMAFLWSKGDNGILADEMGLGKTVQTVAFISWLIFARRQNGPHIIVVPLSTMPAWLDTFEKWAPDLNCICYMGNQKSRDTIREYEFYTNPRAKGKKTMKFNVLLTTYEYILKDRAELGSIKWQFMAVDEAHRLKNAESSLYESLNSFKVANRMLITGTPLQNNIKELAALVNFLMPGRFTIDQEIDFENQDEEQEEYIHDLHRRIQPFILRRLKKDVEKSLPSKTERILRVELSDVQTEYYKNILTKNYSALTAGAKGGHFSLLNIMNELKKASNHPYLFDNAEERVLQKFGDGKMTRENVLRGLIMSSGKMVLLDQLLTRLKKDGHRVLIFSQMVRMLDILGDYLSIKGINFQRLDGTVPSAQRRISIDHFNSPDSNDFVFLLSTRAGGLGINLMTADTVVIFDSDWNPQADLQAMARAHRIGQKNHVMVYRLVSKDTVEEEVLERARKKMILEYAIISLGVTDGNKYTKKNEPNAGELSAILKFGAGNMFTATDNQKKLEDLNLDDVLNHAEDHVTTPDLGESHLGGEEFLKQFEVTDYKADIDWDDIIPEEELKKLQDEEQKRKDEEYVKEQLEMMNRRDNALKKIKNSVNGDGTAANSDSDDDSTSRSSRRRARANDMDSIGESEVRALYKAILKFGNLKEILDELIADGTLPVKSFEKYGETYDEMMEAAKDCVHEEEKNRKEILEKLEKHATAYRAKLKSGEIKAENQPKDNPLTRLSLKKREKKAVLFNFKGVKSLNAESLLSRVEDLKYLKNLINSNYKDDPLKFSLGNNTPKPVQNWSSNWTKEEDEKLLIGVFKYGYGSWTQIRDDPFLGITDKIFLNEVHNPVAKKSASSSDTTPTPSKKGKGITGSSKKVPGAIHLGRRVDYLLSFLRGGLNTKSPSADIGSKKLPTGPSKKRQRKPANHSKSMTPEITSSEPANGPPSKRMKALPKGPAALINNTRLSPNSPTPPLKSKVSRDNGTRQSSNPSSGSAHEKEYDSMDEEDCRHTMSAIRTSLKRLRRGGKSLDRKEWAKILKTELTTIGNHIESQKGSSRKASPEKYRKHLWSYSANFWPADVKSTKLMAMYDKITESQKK
Protein translocase subunit SecA (Escherichia coli (strain K12)), sequence (P10408 whole entry): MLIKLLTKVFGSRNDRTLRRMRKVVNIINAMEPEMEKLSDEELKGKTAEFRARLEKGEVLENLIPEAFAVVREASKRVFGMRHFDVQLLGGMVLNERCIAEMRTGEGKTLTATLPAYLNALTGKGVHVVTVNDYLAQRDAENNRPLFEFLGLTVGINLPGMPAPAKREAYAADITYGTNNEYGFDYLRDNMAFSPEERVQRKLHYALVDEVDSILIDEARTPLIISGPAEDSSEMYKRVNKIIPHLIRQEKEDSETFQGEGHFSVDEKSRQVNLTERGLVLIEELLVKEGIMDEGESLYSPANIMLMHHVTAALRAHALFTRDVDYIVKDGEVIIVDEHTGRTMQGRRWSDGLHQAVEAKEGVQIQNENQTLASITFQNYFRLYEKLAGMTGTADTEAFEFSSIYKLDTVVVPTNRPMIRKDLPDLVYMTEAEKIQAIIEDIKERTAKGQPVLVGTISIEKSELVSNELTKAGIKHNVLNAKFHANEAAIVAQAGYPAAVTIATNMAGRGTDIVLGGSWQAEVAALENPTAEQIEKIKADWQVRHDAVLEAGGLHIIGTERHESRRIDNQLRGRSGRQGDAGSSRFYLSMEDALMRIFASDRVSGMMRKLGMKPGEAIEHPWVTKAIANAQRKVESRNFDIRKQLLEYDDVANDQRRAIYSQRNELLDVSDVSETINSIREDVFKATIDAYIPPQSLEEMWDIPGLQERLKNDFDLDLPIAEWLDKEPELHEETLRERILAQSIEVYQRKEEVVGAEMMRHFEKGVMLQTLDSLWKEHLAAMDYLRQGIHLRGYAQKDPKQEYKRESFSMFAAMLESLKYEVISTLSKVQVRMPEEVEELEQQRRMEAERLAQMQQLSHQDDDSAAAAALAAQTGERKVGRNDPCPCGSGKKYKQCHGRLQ
Sialic acid-binding Ig-like lectin 9 (Homo sapiens), sequence (Q9Y336 whole entry): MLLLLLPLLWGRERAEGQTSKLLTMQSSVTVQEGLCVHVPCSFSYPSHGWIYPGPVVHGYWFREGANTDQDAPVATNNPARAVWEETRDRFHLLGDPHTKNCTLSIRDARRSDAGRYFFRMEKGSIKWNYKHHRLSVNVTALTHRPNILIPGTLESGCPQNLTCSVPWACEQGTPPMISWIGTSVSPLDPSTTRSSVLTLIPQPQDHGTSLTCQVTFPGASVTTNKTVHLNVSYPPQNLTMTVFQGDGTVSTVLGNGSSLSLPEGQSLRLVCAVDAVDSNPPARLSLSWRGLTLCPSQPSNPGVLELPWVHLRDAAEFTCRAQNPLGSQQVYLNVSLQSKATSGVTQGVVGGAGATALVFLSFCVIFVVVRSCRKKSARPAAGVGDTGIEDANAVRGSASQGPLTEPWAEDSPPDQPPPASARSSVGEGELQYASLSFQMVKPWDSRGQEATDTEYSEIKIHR

Regarding `CC(C)c1noc(CCCC(=O)N2CCN(Cc3ccncc3)CC2)n1`, the Percent Effect was -2.42% in experiment [1]; 22.8% in experiment [2]; -9.61% in experiment [3]; -9.55% in [4]; 3.87% with Trypanosoma cruzi; -6.84% in [5]. Besides, the Percent Effect was 12.2% in experiment [6]; 11.6% in the experiment listed under Homo sapiens; 5.42% in [7]; 21.5% in [8]; -6.65% in experiment [9].
For the molecule `CN(CC(=O)N1CCN(c2ccccc2F)CC1)c1cnccn1`, the Percent Effect was -1.13% in experiment [1]; 16.2% in [2]; -1.85% in experiment [3]; 4.66% in experiment [4]; -0.0929% with Trypanosoma cruzi; -5.73% in experiment [5]. Besides, the Percent Effect in [6] is 6.82%; in the experiment filed under Homo sapiens it was 12.1%; in experiment [7], 5.94%; in [8], 15.8%; in [9] it was -7.13%.
Regarding `O=C(CCc1ccc(Br)cc1F)NS(=O)(=O)c1ccc2c(c1)OCCO2`, the Percent Effect in [1] was -4.85%; in [2], -6.33%; in [3], 13.3%; in [4], 0.4%; with Trypanosoma cruzi, -2.15%; in [5] it was 1.07%. Further, the Percent Effect was 4.97% in experiment [6]; 18.6% in the experiment listed under Homo sapiens; -18.8% in experiment [7]; -17.7% in experiment [8]; -2.67% in experiment [9].
Take `c1cn(Cc2nnc(C3CCN(c4nccs4)CC3)n2C2CC2)cn1`: the Percent Effect was -3.22% in experiment [1]; 16% in [2]; 0.541% in experiment [3]; 19.9% in experiment [4]; 4.77% in the experiment with Trypanosoma cruzi; 13% in experiment [5]. Besides, the Percent Effect in experiment [6] was 9.59%; in the experiment filed under Homo sapiens, 7.24%; in [7] it was 7.1%; in experiment [8], 8.64%; in experiment [9], 90.7%.
Take `COc1ccc(C2(NC(=O)CCn3cncn3)CCCCC2)cc1`: the Percent Effect in [1] was -4.12%; in experiment [2], 9.46%; in experiment [3] it was 4.65%; in experiment [4] it was 7.71%; with Trypanosoma cruzi, 0.79%; in experiment [5] it was 1.62%. The Percent Effect in [6] is 11.2%; in the experiment listed under Homo sapiens it was -2%; in [7], 3.23%; in [8] it was 11.7%; in experiment [9] it was -14.1%.
For `Cc1nc(N2CCCC2)nc2c1CCN(C(=O)CC1CC1)CC2`, the Percent Effect is -4.09% in experiment [1]; 20% in experiment [2]; -2.46% in experiment [3]; 4.72% in experiment [4]; 2.75% in the experiment on Trypanosoma cruzi; -7.22% in experiment [5]. Further, the Percent Effect is 16.1% in [6]; 9.15% in the experiment listed under Homo sapiens; -2.12% in experiment [7]; 10.3% in experiment [8]; -11% in [9].
As to `CN(c1ccncn1)C1CC2(CCN(C(=O)CCc3cccs3)C2)C1` (stereo unspecified), the Percent Effect was -3.27% in [1]; 1.35% in [2]; 6.25% in experiment [3]; 8.01% in experiment [4]; 5.34% in the experiment with Trypanosoma cruzi; -1.16% in experiment [5]. The Percent Effect in experiment [6] was 1.87%; in the experiment listed under Homo sapiens, 39.7%; in [7] it was 5.38%; in experiment [8], 6.49%; in [9], -4.42%.
Regarding `CCC1=N[C@@]2(CC[C@@H]3CN(Cc4ccc(Cl)cc4)C[C@@H]32)C(=O)N1`, the Percent Effect in experiment [1] is -2.1%; in experiment [2], 2.7%; in experiment [3] it was 2.16%; in [4] it was -3.03%; in the experiment with Trypanosoma cruzi it was -7.72%; in experiment [5], -0.955%. Besides, the Percent Effect in experiment [6] turned out to be 20.3%; in the experiment filed under Homo sapiens, 3.29%; in experiment [7], 2.16%; in experiment [8] it was 2.56%; in experiment [9] it was 0.0576%.
With `Cc1ccc2c(c1)C1(CC2)CCN(c2nncs2)CC1`, the Percent Effect in experiment [1] was -0.497%; in [2], 0%; in experiment [3], 5.45%; in experiment [4], 1.98%; in the experiment with Trypanosoma cruzi it was 1.59%; in [5] it was 3.59%. For the same molecule, the Percent Effect in experiment [6] came out at 7.28%; in the experiment filed under Homo sapiens, 20.4%; in experiment [7], 6.25%; in experiment [8], 11.1%; in experiment [9], 5.12%.
As to `Cc1cccc(COC[C@@H]2CC[C@H]3[C@H](CCN3Cc3ccco3)O2)n1`, the Percent Effect in experiment [1] is -0.0692%; in [2], 16.4%; in experiment [3], -0.44%; in [4], 9.35%; with Trypanosoma cruzi, 7.74%; in experiment [5] it was -2.79%. The Percent Effect in [6] was 15.2%; in the experiment listed under Homo sapiens, -16.7%; in [7] it was 5.21%; in experiment [8], 13.6%; in [9], -7.59%.
Regarding `COc1ccccc1CN1CCC2(CC1)CC(Oc1ccccn1)CO2` (stereo unspecified), the Percent Effect in experiment [1] was -0.474%; in experiment [2], 16%; in experiment [3], -2.4%; in experiment [4], -9.97%; in the experiment with Trypanosoma cruzi it was 2.76%; in experiment [5], 132%. Besides, the Percent Effect in experiment [6] is 14.9%; in the experiment filed under Homo sapiens, -3.26%; in [7], 4.25%; in experiment [8], 8.97%; in [9] it was -13.9%.
